The values below come from PubChem BioAssay AID588675 (Johns Hopkins Ion Channel Center, 2011).

The campaign covered roughly 310,000 compounds. About 1,900 (0.61%) were called active.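 How the source made its calls: active means plate-corrected calcium response at least 3 library SD above typical, normal starting fluorescence, not activating the receptor alone; inactive means the rest.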 The list comes from a sample in which actives are over-represented; it also holds similar structures and randomly drawn compounds.

Chain of Mas-related G-protein coupled receptor member X1 (Homo sapiens) (Q96LB2 whole entry, looked up): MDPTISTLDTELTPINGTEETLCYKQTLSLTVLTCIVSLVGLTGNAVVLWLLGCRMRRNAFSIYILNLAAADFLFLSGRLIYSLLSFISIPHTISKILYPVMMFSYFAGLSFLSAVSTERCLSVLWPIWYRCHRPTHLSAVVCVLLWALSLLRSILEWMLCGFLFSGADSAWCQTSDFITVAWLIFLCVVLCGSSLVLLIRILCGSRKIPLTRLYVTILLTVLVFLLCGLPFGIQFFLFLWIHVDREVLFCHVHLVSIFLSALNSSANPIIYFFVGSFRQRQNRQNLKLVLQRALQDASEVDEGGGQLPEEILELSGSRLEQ

The experiment concerns the target Mas-related G-protein coupled receptor member X1 (Homo sapiens) (UniProt Q96LB2). The experiment can be described thus: positive allosteric modulators of MrgX1, primary screen, HEK293 cells, Fluo-4 calcium flux (AID 588675).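 Further: compound read alongside a low EC10 to EC30 dose of BAM8-22 agonist.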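 On B-score: peak minus trough fluorescence over baseline measured at the second addition.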 The conditions noted are these: MrgX1-HEK293, Fluo-4 calcium flux, FDSS, at 10 µM; stronger effect = higher value. For orientation: A change in cytosolic calcium serves as a functional read-out for many receptors and channels.
On to `Cc1ccc(S(=O)(=O)N(C)c2nc3ccccc3n3c(C(C)C)nnc23)cc1`, for which the B-score is 6.54 (active).

As to `CCN(c1cccc(C)c1)S(=O)(=O)c1ccc(-c2coc(C)n2)cc1`, the B-score was 8.56 (active).

Take `COC1(C2=NCCN2)COc2ccccc2O1` (stereo not given): the B-score entry is “inactive”.

On to `COc1ccc(-c2cc(C(F)(F)F)nc(NCc3cccnc3)n2)cc1`, for which the B-score result was “inactive”.

As for `CN(C)CCCO/N=C(\c1ccccc1)c1ccncc1`, the B-score entry is “inactive”.

Turning to `CCn1cc(C(=O)NCC(=O)NC(C)(C)CO)c(=O)c2cc3c(cc21)OCO3`, the B-score result was “inactive”.

Turning to `Cc1ccc(-n2[nH]c(C)c(/C=N/N3C(=O)c4cccc5cccc(c45)C3=O)c2=O)cc1`, the B-score entry is “inactive”.

Turning to `CCOC(=O)C1=C(C)N=C2c3ccccc3C(=O)C2C1c1ccc(Br)cc1` (stereo not given), the B-score result is “inactive”.

Regarding `CC1(C)CC2CC(C)(CN2c2ncnc3ccc(Br)cc23)C1` (stereo not given), the B-score was 13 (active).

As to `CC(C(=O)N=Nc1c(O)n(C)c2ccc(Br)cc12)n1cnc2ccccc2c1=O` (stereo not given), the B-score entry is “inactive”.

As for `CC(C)CCn1cnc2c1c(=O)n(CC(=O)NC(N)=O)c(=O)n2Cc1ccccc1`, the B-score result is “inactive”.

With `Cc1nc2sccn2c(=O)c1S(=O)(=O)NCCc1ccccc1`, the B-score entry was “inactive”.

Consider `Cc1cc(/C=C2\SC(=O)N(C)C2=O)c(C)n1-c1cccc(C(=O)O)c1`, for which the B-score entry was “inactive”.

In the case of `CC(=O)c1ccc(N=C2SCCCN2C(=O)C2CCCCC2)cc1`, the B-score result is “inactive”.

For the molecule `Cc1ccc(CNS(=O)(=O)c2ccc3c(c2)N(C)CCO3)cc1`, the B-score result was “inactive”.

As to `CCCC(=O)OCC(=O)Nc1cc(Cl)ccc1[N+](=O)[O-]`, the B-score is 9.84 (active).

In the case of `Cc1ccc(/C=C/C(=O)O)cc1S(=O)(=O)N1CCC(Cc2ccccc2)CC1`, the B-score result is “inactive”.

As for `CC(C)N(c1ccccc1)c1ncnc(NCCC(=O)O)c1[N+](=O)[O-]`, the B-score entry is “inactive”.

Regarding `COc1c(C(C)C)oc2cc3oc(=O)ccc3cc12`, the B-score was 9.1 (active).

In the case of `COc1ccc(-c2nc(N)ncc2-c2ccc(Cl)cc2)c(O)c1`, the B-score entry was “inactive”.

As to `CC(C)(C)Oc1ncc(Br)c(OC(C)(C)C)n1`, the B-score entry was “inactive”.

Regarding `CC(=O)Nc1cccc(OCC(=O)/C=C2\N(C)c3ccccc3C2(C)C)c1`, the B-score is 6.96 (active).

Regarding `CCCCCCSc1ccc([C@@H]2[C@@H]3C(=O)N(CC)C(=O)[C@@H]3[C@]3(C(=O)OC)CCCCN23)cc1OC`, the B-score entry was “inactive”.

Take `COc1cc(OC)nc(N/N=C(\c2ccccc2)c2ccncc2)n1`: the B-score was 9.14 (active).

Consider `CCOCc1nnc(NC(=O)CSc2ccc(C)cc2)s1`, for which the B-score entry was “inactive”.

For `Cc1cc(NC(=O)OC(C)C)ccc1-c1ccc(NC(=O)OC(C)C)cc1C`, the B-score entry is “inactive”.

For `CC(C)OC(=O)c1ccc(COc2ccc3ccc(=O)oc3c2)o1`, the B-score entry was “inactive”.

For the molecule `COc1ccc(S(=O)(=O)N2CCC(C(=O)N3CCc4ccccc4C3)CC2)cc1OC`, the B-score entry is “inactive”.

For the molecule `NC(=O)[C@H]1CC2(CC(c3cccc(NC(=O)[C@H]4CCC(=O)N4)c3)=NO2)CN1C(=O)c1ccccc1C(=O)c1ccccc1` (stereo not given in full), the B-score entry is “inactive”.

As to `CN(C)c1ccc(Nc2c3c4c(cccc4n(C)c2=O)C(=O)c2ccccc2-3)cc1`, the B-score result is “inactive”.

On to `O=C(Nc1sc2c(c1C(=O)O)CCC2)c1ccccc1F`, for which the B-score entry was “inactive”.

Regarding `CCOc1cccc(NC(=O)CC#N)c1`, the B-score result is “inactive”.

`CCOc1ncccc1C(=O)NNC(=O)c1cccc(S(=O)(=O)Nc2ccccc2OC)c1`: the B-score was 7.54 (active).

Turning to `Cc1ccc(C2Nc3cccc4cccc(c34)N2)cc1`, the B-score result was “inactive”.

Take `COc1ccc(Nc2nnc(C)c3ccccc23)cc1`: the B-score is 22.5 (active).

For `Cn1c(=O)n(C)c2cc(S(=O)(=O)N3CCCc4ccccc43)ccc21`, the B-score entry is “inactive”.

On to `Cc1nnc(NCCO)c2ccccc12`, for which the B-score entry was “inactive”.

As to `S=C(NCCC1=CCCCC1)Nc1ccccc1`, the B-score result was “inactive”.

Take `COc1cc(/C=C(\C#N)c2nc3ccccc3[nH]2)ccc1O`: the B-score result was “inactive”.

For `COc1ccc(CCNC(=S)NC(=O)/C=C/c2ccc(C)cc2)cc1OC`, the B-score entry was “inactive”.

For the molecule `COC(=O)c1c(NC(=O)C2CC(C)=C(C)CC2C(=O)O)sc2c1CCCCC2` (stereo not given), the B-score result was “inactive”.

For the molecule `N#C/C=C(/c1ccc(F)cc1)N1CCOCC1`, the B-score entry is “inactive”.

For the molecule `O=C(NC(=S)NC1CCCCC1)c1ccc(Cl)cc1`, the B-score result is “inactive”.

Turning to `CC(C)c1ccc(Nc2nnc(SCC(=O)c3nnc(-c4ccccc4)o3)s2)cc1`, the B-score entry is “inactive”.

Take `Cc1cc(C)c(NC(=O)CN2C(=O)NC(Cc3ccccc3)C2=O)c(C)c1` (stereo not given): the B-score entry was “inactive”.
